High-throughput results from PubChem.
Rows were chosen to be rich in hits. Some 6% of all compounds tested hit in one or more screens of this group.
D1 PAM – Potentiators of Human D1 Dopamine Receptor: qHTS | actives 0.036% (n = 360,000) | HEK293 TREx D1 cells, calcium flux, dopamine EC20 potentiation | potentiation, % at 10 µM | AID 504651, 2011; in the data active = potentiation above about 30%; also: 0% is about no effect
Target sequence (P21728 whole entry, looked up): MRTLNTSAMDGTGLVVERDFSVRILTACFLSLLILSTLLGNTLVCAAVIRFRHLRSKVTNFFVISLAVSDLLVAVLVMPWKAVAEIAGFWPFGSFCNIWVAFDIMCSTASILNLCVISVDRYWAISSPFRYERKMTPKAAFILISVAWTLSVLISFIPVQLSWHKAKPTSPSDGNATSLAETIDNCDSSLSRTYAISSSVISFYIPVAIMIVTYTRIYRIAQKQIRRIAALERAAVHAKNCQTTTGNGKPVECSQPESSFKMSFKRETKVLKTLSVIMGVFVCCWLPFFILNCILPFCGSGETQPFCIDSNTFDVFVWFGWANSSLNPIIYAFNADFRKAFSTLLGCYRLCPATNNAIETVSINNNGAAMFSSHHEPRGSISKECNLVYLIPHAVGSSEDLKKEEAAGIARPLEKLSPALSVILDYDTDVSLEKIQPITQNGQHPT
DRD3 agonist – qHTS of D3 Dopamine Receptor Agonist: qHTS. D(3) dopamine receptor (Homo sapiens), P35462. D3R DiscoveRx beta-arrestin cells, luminescence, 90 min. max activation, %. actives 0.58% (n = 410,000); in the data active = max activation above about 30%; also: 0% is about no effect
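Agonist-mode cell screen: cells plated at 1500/well and incubated overnight at 37 °C, then exposed to library compounds for 90 min at 37 °C. Detection reagent was added for 30–60 min at room temperature, and luminescence was read.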
D1 agonist – Allosteric Agonists of the Human D1 Dopamine Receptor: qHTS | HEK293 T-REx D1 cells, calcium flux, agonist mode | activation, % at 2 µM | actives 1% (n = 360,000) | AID 504660, 2011; in the data active = activation above about 30%; also: 0% is about no effect
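Agonism was scored from calcium flux recorded over 180 s (1 read/s) after pintool compound addition, following a 10-cycle baseline. Cells were inducible force-coupled HEK293 TREx D1, plated overnight at 30 C and loaded with no-wash calcium dye.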
D1 antag – Antagonist of Human D 1 Dopamine Receptor: qHTS. D(1A) dopamine receptor (Homo sapiens), P21728. HEK293 TREx D1 cells, calcium flux, dopamine EC80; hits give low values. activity change, negative = inhibition, % at 10 µM. actives 3.2% (n = 360,000). AID 504652, 2011; in the data active = activity change below about -30%; also: % is scaled to controls: 0 for no effect and ±100 for the full control effect
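Allosteric or orthosteric antagonism assessed as attenuation of the calcium response to EC80 dopamine, added 180 s after compound, in induced HEK293 Trex D1 cells loaded with no-wash calcium dye.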
D3 antag – qHTS of D3 Dopamine Receptor Antagonist: qHTS. D(3) dopamine receptor (Homo sapiens), P35462. D3R cells, DiscoveRx beta-arrestin luminescence, antagonist mode; hits give low values. max response, negative = inhibition, %. actives 2.5% (n = 360,000); in the data active = max response below about -50%; also: % is scaled to controls: 0 for no effect and ±100 for the full control effect
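Cells plated overnight at 1500 cells/well, then exposed to library compounds with dopamine controls for 90 minutes at 37 degrees C. DiscoveRx reagent added for 30–60 minutes at room temperature; luminescence read, quantitative HTS format.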
* marks the source's active call; other numbers are inactive results; ? = inconclusive; · = no result given.

SMILES	D1 PAM	DRD3 agonist	D1 agonist	D1 antag	D3 antag
O=C(CCc1ccc(S(=O)(=O)NCCc2ccccc2)cc1)N1CCN(Cc2ccc3c(c2)OCO3)CC1	-1	·	6	-6	·
CCOC(=O)C1(C)CCCN(C(=O)c2ccccc2)C1 (centres undefined)	·	-20	·	·	-61*
Cc1ccc2c(=O)cc(C(=O)Nc3c(C)n(C)n(-c4ccccc4)c3=O)oc2c1	-1	8	-1	-8	·
O=[N+]([O-])c1ccc(CNc2ccc(Cl)cc2)s1	-9	6	5	-37*	-8
COc1cccc(C(=O)Nc2c3c(nn2-c2ccc(Cl)cc2)CS(=O)(=O)C3)c1	0	-6	-3	-33*	·
CCOCCCN1C(=O)CN(C2CCCCCC2)C(=O)C1c1ccc(OC(C)C)c(OC)c1 (centres undefined)	-2	2	-4	-38*	·
NC(=O)/C(N=Nc1ccccc1)=N/Nc1ccccc1	-13	-7	1	-55*	1
COc1ccc(-c2ccc(C)cc2)cc1[C@H]1[C@H]2C=CC[C@@H](C)[C@@H]2C(=O)N1Cc1ccccc1	2	-37	2	1	-11
CCCCN(C)C1=CC2=CC(=C(C#N)C#N)CCC2CC1 (centres undefined)	1	1	490*	-85*	22
CCOc1ccccc1Nc1nnc(Cc2ccccc2Cl)c(=O)[nH]1	-10	7	10	-32*	-19
N#C/C(=C1\SCC(c2ccccc2Cl)S1)n1ccnc1 (centres undefined)	·	10	·	·	·
Cc1cc(C)c(S(=O)(=O)NCc2csc(-c3ccccc3)n2)c(C)c1	6	-3	10	-25	·
S=c1[nH]ncn1/N=C/c1ccccc1	-6	-5	3	-30*	-1
Cc1ccc(-n2nc3c(=O)n(CCCC(=O)NC(C)c4ccccc4)nc(C)c3c2C)cc1 (centres undefined)	4	0	5	-6	·
Cc1ccc(NC(=O)C(=O)NCC(c2ccc3c(c2)OCO3)N2CCN(C)CC2)c(C)c1 (centres undefined)	-4	-4	5	10	·
Cc1ccc(S(=O)(=O)CCC(=O)OCC(=O)c2ccc(C)c(C)c2)cc1	-10	6	11	-31*	1
Cc1ccc2nc(CSc3nnc(NC(=O)C(C)C)s3)cc(=O)n2c1	3	0	-1	8	·
C1=CC2CC1CC2CN1CCN(c2ccccc2)CC1 (centres undefined)	-5	-9	2	-20	-54*
Cc1ccccc1C(=O)Nc1ccc(C(=O)OCc2cc(=O)n3c4c(sc3n2)CCCC4)cc1	-1	-11	0	6	·
CCN(CCNC(=O)CCCn1nc(C)n2c(cc3sccc32)c1=O)c1ccccc1	·	-3	-1	-28	12
CC(=O)NC1CC2CCCC(C1)N2Cc1ccc(C)cc1 (centres undefined)	-4	-7	2	-7	-113*
CCOc1ccc(OC(=O)c2c(-c3ccccc3Cl)noc2C)cc1	1	7	6	7	·
CC(C)CNC(=S)NC1CC2CCCC(C1)N2Cc1cccs1 (centres undefined)	-8	-29	24	3	-76*
CCN1CCN(C(=O)c2ccc(Sc3ccccc3Cl)c([N+](=O)[O-])c2)CC1	-3	-8	12	-15	?
COc1ccccc1C(=O)N1CC(=O)Nc2ccc(C)cc2C1c1ccc(F)cc1 (centres undefined)	-8	-2	1	-4	?
CCOC(=O)c1ccc(NC(=O)CSc2cc(-c3ccccc3)nc(C)n2)cc1	-1	2	11	3	·
O=C(CN1CCN(c2ccccc2O)CC1)Nc1ccc2c(c1)CCC2	6	-12	1	7	-72*
CSc1cccc(NC(=S)N(CCC(C)C)C2CCN(C(C)C)CC2)c1	-5	-16	10	-6	-85*
COC(=O)c1ccc(NC(=O)CN2CCN(c3ccccc3C)CC2)cc1	-1	-2	-1	8	-77*
Cn1c(=O)c(=O)n(C)c2cc(S(=O)(=O)CCC(=O)Nc3ccc(F)cc3)ccc21	1	-2	0	19	26
